PubChem BioAssay

Assay: growth modulation of vineyard yeast isolate – strain RM11-1a, OD600, basal, 24 h, primary screen (AID 1177);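 note: cultures grown under basal conditions with no added stressor; test concentration not given here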
Details: S. cerevisiae RM11-1a growth, OD600, 24 h; higher = more signal, called active from +8 up or from −8 down

z-score, inactive:
COCCn1c(C(=O)N2CCCC2)cc2c1C[C@H]1CN(C(=O)c3ccccc3)[C@@](Cc3ccccc3)(C(=O)OC)[C@@H]21 1.41
CCCC[C@@H](O)C1=C(COC)Cn2c(=O)n(-c3ccccc3)c(=O)n2[C@H]1CO -2.03
CN(C)C(=O)[C@]1(Cc2ccccc2)N=C(c2ccc(OCCCO)cc2)O[C@@H]1c1ccccc1 0.597
COc1ccc([Si](C)(C)[C@H]2[C@H](CCO)O[C@@]3(C(=O)N(Cc4ccc(N5CCOC5=O)cc4)c4ccccc43)[C@@H]2C)cc1 5.44
C=CCC(OC(C)=O)[C@@H]1[C@@H](N(Cc2cccc3ccccc23)C(=O)c2ccc(-c3ccccc3)cc2)c2cc(OCCCO)ccc2N1C(=O)c1ccc2ccccc2n1 (stereo not given in full) -0.634
C=CC[C@@]1(C(=O)O)N=C(c2ccc(OCCCO)cc2)O[C@@H]1c1ccccc1CN=[N+]=[N-] -0.534
COC(=O)c1c(CC[C@@H](CO)NC(=O)N[C@@H](Cc2ccccc2)Cn2cc(-c3cncn3C)nn2)oc(C(C)=O)c1C(=O)OC -0.688
COC(=O)Cn1c(C(=O)N(C)C)cc2c1C[C@H]1CN(C(=O)c3ccccc3)[C@@](Cc3ccc(OC)cc3)(C(=O)OC)[C@@H]21 0.555
CCCC=C(CCC)[C@@H](NS(=O)(=O)c1ccc(Cl)cc1)c1ccccc1 -0.233
COc1ccc(CCNC(=O)[C@@H]2c3ccccc3C(=O)N(CC34CC5CC(CC(C5)C3)C4)[C@H]2c2ccc(CO)cc2)cc1 -0.134
